In ChEMBL document CHEMBL2218924, “A broad activity screen in support of a chemogenomic map for kinase signalling research and drug discovery” (Biochem J, 2013) one finds residual activity data, which are given here for 16 compounds.

For one experiment, the target named is Tyrosine-protein kinase FRK (Homo sapiens) (UniProt P42685). To be noted: at 1 µM.
Tyrosine-protein kinase FRK (Homo sapiens), sequence (P42685 whole entry): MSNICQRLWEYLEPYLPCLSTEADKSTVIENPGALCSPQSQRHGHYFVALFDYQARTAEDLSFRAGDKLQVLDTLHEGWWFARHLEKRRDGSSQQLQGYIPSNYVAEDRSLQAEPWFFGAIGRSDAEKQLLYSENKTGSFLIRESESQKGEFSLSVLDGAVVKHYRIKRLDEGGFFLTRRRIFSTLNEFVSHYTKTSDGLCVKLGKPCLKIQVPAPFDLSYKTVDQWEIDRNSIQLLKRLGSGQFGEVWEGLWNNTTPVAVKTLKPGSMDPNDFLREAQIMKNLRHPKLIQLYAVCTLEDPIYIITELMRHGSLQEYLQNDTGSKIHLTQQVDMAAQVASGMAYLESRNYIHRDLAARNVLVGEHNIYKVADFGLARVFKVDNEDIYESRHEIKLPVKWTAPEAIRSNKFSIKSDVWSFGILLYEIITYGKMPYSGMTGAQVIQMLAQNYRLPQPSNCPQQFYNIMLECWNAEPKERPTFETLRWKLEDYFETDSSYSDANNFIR
On to `COc1cc2ncnc(Nc3ccc(OCc4ccccc4)cc3)c2cc1OC`, for which the residual activity amounted to 98%.
On the same count and under the same terms, next, `C[S+]([O-])c1ccc(-c2nc(-c3ccc(F)cc3)c(-c3ccncc3)[nH]2)cc1` (stereo not given): 71%.
On the same count and under the same terms, then `CC(C)[C@H](CO)Nc1nc(Nc2cccc(Cl)c2)c2ncn(C(C)C)c2n1`, with 59%; and `COC(=O)[C@@]1(O)C[C@H]2O[C@]1(C)n1c3ccccc3c3c4c(c5c6ccccc6n2c5c31)C(=O)NC4`, with 25%; and `CC(C)(C)c1cc(C=C(C#N)C#N)cc(Br)c1O`, with 100%.
The same measure, in the same setting: next, `O=C1NC(=O)c2c1c1c3ccccc3n3c1c1c2c2ccccc2n1C1CCC3O1`: 71%.
`COc1cc(OC)c(/C=C2\C(=O)Nc3ccccc32)c(OC)c1`: the residual activity was found to be 90%.
Same read-out and setting: next, `O=[N+]([O-])/C=C/c1ccc2c(c1)OCO2`: 105%.
The same measure, in the same setting: next, `CCn1cnc2c(Nc3cccc(Cl)c3)nc(N[C@@H]3CCCC[C@@H]3N)nc21`: 43%.
Same read-out and setting: then `c1cc(-c2cnn3cc(-c4ccc(OCCN5CCCCC5)cc4)cnc23)ccn1`, with 65%.
On to `COc1ccc2c(c[n+](C)c3c4cc5c(cc4ccc23)OCO5)c1OC`, for which the residual activity came to 94%.
On the same count and under the same terms, next, `CCc1nc(-c2ccc(OC)cc2)[nH]c1-c1ccncc1`: 102%; `O=c1[nH]c2ccccc2n1C1CCN(Cc2ccc(-c3nc4cc5[nH]cnc5cc4nc3-c3ccccc3)cc2)CC1`: 99%; `O=C1Nc2ccc3ncsc3c2/C1=C/c1c[nH]cn1`: 83%.

Another experiment has the same target. To be noted: at 10 µM.
With `COc1cc2ncnc(Nc3ccc(OCc4ccccc4)cc3)c2cc1OC`, the residual activity stood at 123%.
On the same count and under the same terms, next, `C[S+]([O-])c1ccc(-c2nc(-c3ccc(F)cc3)c(-c3ccncc3)[nH]2)cc1` (stereo not given): 17%; `CC(C)[C@H](CO)Nc1nc(Nc2cccc(Cl)c2)c2ncn(C(C)C)c2n1`: 9%.
On the same count and under the same terms, next, `COC(=O)[C@@]1(O)C[C@H]2O[C@]1(C)n1c3ccccc3c3c4c(c5c6ccccc6n2c5c31)C(=O)NC4`: 6%; `CC(C)(C)c1cc(C=C(C#N)C#N)cc(Br)c1O`: 76%; `O=C1NC(=O)c2c1c1c3ccccc3n3c1c1c2c2ccccc2n1C1CCC3O1`: 66%.
On the same count and under the same terms, next, `COc1cc(OC)c(/C=C2\C(=O)Nc3ccccc32)c(OC)c1`: 99%; `O=[N+]([O-])/C=C/c1ccc2c(c1)OCO2`: 105%.
Turning to `CCn1cnc2c(Nc3cccc(Cl)c3)nc(N[C@@H]3CCCC[C@@H]3N)nc21`, the residual activity came out at 8%.
Regarding `c1cc(-c2cnn3cc(-c4ccc(OCCN5CCCCC5)cc4)cnc23)ccn1`, the residual activity is 7%.
On the same count and under the same terms, then `COc1ccc2c(c[n+](C)c3c4cc5c(cc4ccc23)OCO5)c1OC`, with 69%; and `CCc1nc(-c2ccc(OC)cc2)[nH]c1-c1ccncc1`, with 100%; and `O=c1[nH]c2ccccc2n1C1CCN(Cc2ccc(-c3nc4cc5[nH]cnc5cc4nc3-c3ccccc3)cc2)CC1`, with 107%.
Still for that read-out and setting: next, `O=C1Nc2ccc3ncsc3c2/C1=C/c1c[nH]cn1`: 33%.

For the next experiment, the target named is T1, Phosphorylase b kinase gamma catalytic chain, liver/testis isoform (Homo sapiens) (UniProt P15735).
T1 sequence (whole entry): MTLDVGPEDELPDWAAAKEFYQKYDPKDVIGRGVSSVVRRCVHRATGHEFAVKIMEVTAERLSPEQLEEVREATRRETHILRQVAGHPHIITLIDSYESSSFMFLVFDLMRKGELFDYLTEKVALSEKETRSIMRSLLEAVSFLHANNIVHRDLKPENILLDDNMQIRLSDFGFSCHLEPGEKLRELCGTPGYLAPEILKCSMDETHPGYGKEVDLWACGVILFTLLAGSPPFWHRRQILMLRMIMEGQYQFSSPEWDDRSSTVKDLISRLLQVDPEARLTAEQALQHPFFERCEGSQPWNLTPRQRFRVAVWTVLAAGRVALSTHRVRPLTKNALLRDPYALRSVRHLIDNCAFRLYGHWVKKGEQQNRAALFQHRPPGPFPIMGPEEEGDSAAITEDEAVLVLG
As to conditions: at 1 µM.
On to `COc1cc2ncnc(Nc3ccc(OCc4ccccc4)cc3)c2cc1OC`, for which the residual activity amounted to 98%.
On the same count and under the same terms, then `C[S+]([O-])c1ccc(-c2nc(-c3ccc(F)cc3)c(-c3ccncc3)[nH]2)cc1` (stereo not given), with 109%; and `CC(C)[C@H](CO)Nc1nc(Nc2cccc(Cl)c2)c2ncn(C(C)C)c2n1`, with 122%; and `O=C1c2ccccc2-c2nc3nnnn3nc21`, with 103%.
Same read-out and setting: next, `COC(=O)[C@@]1(O)C[C@H]2O[C@]1(C)n1c3ccccc3c3c4c(c5c6ccccc6n2c5c31)C(=O)NC4`: 0%; `CC(C)(C)c1cc(C=C(C#N)C#N)cc(Br)c1O`: 115%.
Same read-out and setting: next, `O=[N+]([O-])/C=C/c1ccc2c(c1)OCO2`: 105%.
In the case of `CCn1cnc2c(Nc3cccc(Cl)c3)nc(N[C@@H]3CCCC[C@@H]3N)nc21`, the residual activity was 78%.
Same read-out and setting: next, `c1cc(-c2cnn3cc(-c4ccc(OCCN5CCCCC5)cc4)cnc23)ccn1`: 34%; `COc1ccc2c(c[n+](C)c3c4cc5c(cc4ccc23)OCO5)c1OC`: 111%; `CCc1nc(-c2ccc(OC)cc2)[nH]c1-c1ccncc1`: 103%.
Same read-out and setting: next, `O=c1[nH]c2ccccc2n1C1CCN(Cc2ccc(-c3nc4cc5[nH]cnc5cc4nc3-c3ccccc3)cc2)CC1`: 101%.
On the same count and under the same terms, next, `O=C1Nc2ccc3ncsc3c2/C1=C/c1c[nH]cn1`: 47%.

For a further experiment, the target named is T1, Phosphorylase b kinase gamma catalytic chain, liver/testis isoform (Homo sapiens). To be noted: at 10 µM.
In the case of `COc1cc2ncnc(Nc3ccc(OCc4ccccc4)cc3)c2cc1OC`, the residual activity is 113%.
For the compound `C[S+]([O-])c1ccc(-c2nc(-c3ccc(F)cc3)c(-c3ccncc3)[nH]2)cc1` (stereo not given), the residual activity is 106%.
On the same count and under the same terms, next, `CC(C)[C@H](CO)Nc1nc(Nc2cccc(Cl)c2)c2ncn(C(C)C)c2n1`: 82%.
As for `O=C1c2ccccc2-c2nc3nnnn3nc21`, the residual activity came to 120%.
The same measure, in the same setting: next, `COC(=O)[C@@]1(O)C[C@H]2O[C@]1(C)n1c3ccccc3c3c4c(c5c6ccccc6n2c5c31)C(=O)NC4`: 1%.
`CC(C)(C)c1cc(C=C(C#N)C#N)cc(Br)c1O`: the residual activity was found to be 106%.
The same measure, in the same setting: next, `O=[N+]([O-])/C=C/c1ccc2c(c1)OCO2`: 114%; `COc1ccc2c(c1)/C(=C/c1cnc[nH]1)C(=O)N2`: 22%; `CCn1cnc2c(Nc3cccc(Cl)c3)nc(N[C@@H]3CCCC[C@@H]3N)nc21`: 29%.
Same read-out and setting: then `c1cc(-c2cnn3cc(-c4ccc(OCCN5CCCCC5)cc4)cnc23)ccn1`, with 4%; and `COc1ccc2c(c[n+](C)c3c4cc5c(cc4ccc23)OCO5)c1OC`, with 96%; and `CCc1nc(-c2ccc(OC)cc2)[nH]c1-c1ccncc1`, with 105%.
Same read-out and setting: then `O=c1[nH]c2ccccc2n1C1CCN(Cc2ccc(-c3nc4cc5[nH]cnc5cc4nc3-c3ccccc3)cc2)CC1`, with 53%.
With `O=C1Nc2ccc3ncsc3c2/C1=C/c1c[nH]cn1`, the residual activity was 10%.

Usually residual activity stands for the signal under treatment as a percentage of the control signal.
